“And” between values parts separate entries of the source, which are not always exact repeats. Equal entries are not always repeated. Screen size: about 230,000 compounds; about 310 (0.13%) were called active. Where a call stands in place of a potency, no number is given. Another 2% or so got no clear call; they are omitted. Only a selection was taken, and actives are over-represented in it overall. Unmarked numbers belong to inactive results. The call rests on the fitted dose curve; in most records, active means well fitted activation curve with a large enough effect; inconclusive means small, poorly fitted or top-dose-only effect; inactive means no such curve, though single readings can be large or run the other way.
Assay: qHTS Multiplex Assay to Identify Dual Action Probes in a Cell Model of Huntington: Cytoprotection (ATP); further: nearly all actives have a fitted effect of over 45% in size;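 on cytoprotection (ATP increase): toxic huntingtin expression switched on by the ecdysone agonist tebufenozide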
Conditions: PC12 HTT-Q103 induced, ATP luminescence, 40 h; series mostly up to 56.4 µM
Excerpt: NIH Chemical Genomics Center [NCGC]
NIH Molecular Libraries Probe Production centers Network [MLPCN]
Assay Submitter (PI): Wei Zheng
Huntington's disease is a neurodegenerative disorder caused by a trinucleotide repeat expansion in Exon 1 of the Huntingtin gene. The CAG trinucleotide encodes glutamine and polyglutamine expansions cause cell death in selective areas of the brain. Huntington polyglutamine repeats have the tendency to form aggregates which are observable in later stages of the disease. The exact nature of the aggregates, whether toxic, protective, or insignificant, is unclear.
A stable PC12 cell line containing a gene fusion of Exon 1 of the Huntingtin gene linked to GFP under the control of the inducible ecdysone promoter were used as the cell-based model of Huntington Disease for high throughput screening. Exon 1 of the Huntingtin gene contained an expansion of 103 polyglutamines (Q103) which, when expressed, caused cell death and distinct, bright GFP aggregates. The amount of cell death and the size and intensity of GFP aggregates increased over time and induction level. The cell death were quantified with a measurement of ATP content in the cells. A maximal 40-50% of cell death was observed when the Huntington gene was induced in this cell line.
We optimized this assay in a homogeneous 1536 well format. A quantitative high throughput screen (qHTS) was conducted on the PC12 cells which were induced to express the toxic fusion construct. Small molecules which prevented cell death were identified by using a luminescent ATP quantification method (Perkin Elmer's ATPlite).
PC12 cells stably containing a construct with an ecdysone inducible promoter expressing GFP fused to the exon 1 of HTTQ103 (Huntington protein which containing a 103 ployglutamine expansion) were used.
NCGC Assay Protocol Summary:
Sequence, Parameter, Description
1, Reagent, 5 uL 1500 cells/well 1536 TC treated White clear bottom plate
2, Compound, 23 nL Tebufenozide inducer (100 nM final) to all columns
3, Compound, 23 nL 40 uM to 0.5 nM Libraries
5, Reagent, 5 ul ATPLite cell death assay reagent
6, Detector, 4 sec integration with a Viewlux Luminescent
Media consisted of phenol red free DMEM + 5% equine serum (Hyclone # SH30072.03 ), 5% supplemented Bovine Calf Serum (Hyclone # SH30074.03 ), 1x pen/strep, no G418
Control columns: 1 = DMSO, 2= 2 uM teb dilns (1:1), 4 = 100 nM Teb inducer. Sample columns received 100 nM Teb.
Potency means the concentration at half of the fitted maximal effect.

Row | Compound | Potency | cytoprotection (ATP increase)
1 | CC(C)(O)[C@H]1[C@H]2OC(=O)[C@@H]1[C@]1(O)C[C@H]3O[C@]34C(=O)O[C@H]2[C@]14C | – | inactive
2 | C[N+]1(C)C2CC(OC(=O)C(CO)c3ccccc3)CC1[C@@H]1O[C@H]21 (some centres undefined) | – | 17.6% [at 1.9 µM] and 4.91% [at 1.9 µM]
3 | CC1=CC(=O)C2=C(C)C[C@H](O)[C@@H]3[C@@H](OC(=O)[C@H]3C)[C@H]12 | – | inactive
4 | CC(C)(O)/C=C\C(=O)[C@](C)(O)[C@H]1[C@H](O)C[C@]2(C)[C@@H]3CC=C4[C@@H](C=C(O)C(=O)C4(C)C)[C@]3(C)C(=O)C[C@@]12C | 5.01 µM (active) | –

Source: PubChem BioAssay AID1471 (National Center for Advancing Translational Sciences (NCATS), 2008)
